Bioassay records from PubChem.
KAT2A inh: qHTS Assay for Inhibitors of GCN5L2 | AID 504327, 2011 | Potency, µM (titrated, usually from 58.9 µM), for inactives: top-dose activity change, negative = inhibition, usual class: inhibitors | GCN5L2 HAT assay, ThioGlo1 CoA-SH fluorescence | 390,000 compounds, 0.21% hits | Histone acetyltransferase KAT2A (Homo sapiens), Q92830; further: on the % scale 0 is the no-effect control and ±100 the full control effect
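ThioGlo1-coupled HAT assay: 20nM GCN5L2, 70uM acetyl-CoA, 75uM H3(1-25) peptide, pH 7.5. Fluorescence read at 340/540nm at start and after 20 min at room temperature.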
TRb-SRC2 inh: qHTS for Inhibitors of the Interaction of Thyroid Hormone Receptor and Steroid Receptor Coregulator 2; AID 1469, 2008; Potency, µM (titrated, usually from 106 µM), for inactives: at the top dose activity change, negative = inhibition, usual class: inhibitors; 280,000 compounds, 0.065% hits; TRbeta-SRC2 peptide binding, fluorescence polarization; receptor liganded with 1 µM T3;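 further: plate controls were bound peptide for no effect and peptide without receptor for full effect; nearly all actives have a fitted effect of over 50% in size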
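Fluorescence polarization of 20 nM Texas Red SRC2 peptide (20-aa NR interaction domain) bound to 0.6 uM human TRb ligand-binding domain, with 1 uM T3, after 5 hr at ambient temperature; inhibition seen as decreased polarization.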
TexasRed fluor: Total Fluorescence Counterscreen for Inhibitors of the Interaction of Thyroid Hormone Receptor and Steroid Receptor Coregulator 2. TRb/SRC2 Texas Red total fluorescence interference. Potency, µM (top dose mostly 106 µM), without a hit: top-dose fluorescence change, negative = quenching. 280,000 compounds, 0.29% hits. AID 1479, 2009; active means well fitted curve in either direction with a large enough effect; inconclusive means small, poorly fitted or top-dose-only effect; further: on the % scale 0 is the no-effect control and ±100 the full control effect
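Human TRβ ligand-binding domain (0.6 uM) and Texas Red SRC2 peptide (20 nM) in Tris buffer with 1 uM T3 and 5% DMSO were incubated with pinned compound for 5 hr at ambient temperature. Total fluorescence was computed as S + 2P (555/632 nm).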
RGS12 GoLoco inh: qHTS Assay for Inhibitors of RGS12 GoLoco Motif Activity (Red Fluorophore) | Guanine nucleotide-binding protein G(i) subunit alpha-1 (Homo sapiens), P63096 | Gai1:RGS12 GoLoco peptide FP, rhodamine, 10 min | Potency, µM (top dose mostly 61.6 µM), without a hit: top-dose activity, negative = inhibition, usual class: inhibitors | 230,000 compounds, 0.44% hits | AID 880, 2007; active means well fitted inhibition curve with a large enough effect, not every such curve was filed as active; inactive means no such curve, though single readings can be large or run the other way; further: on the % scale 0 is the no-effect control and ±100 the full control effect; nearly all actives have a fitted effect of over 30% in size
Target sequence (P63096 whole entry, looked up): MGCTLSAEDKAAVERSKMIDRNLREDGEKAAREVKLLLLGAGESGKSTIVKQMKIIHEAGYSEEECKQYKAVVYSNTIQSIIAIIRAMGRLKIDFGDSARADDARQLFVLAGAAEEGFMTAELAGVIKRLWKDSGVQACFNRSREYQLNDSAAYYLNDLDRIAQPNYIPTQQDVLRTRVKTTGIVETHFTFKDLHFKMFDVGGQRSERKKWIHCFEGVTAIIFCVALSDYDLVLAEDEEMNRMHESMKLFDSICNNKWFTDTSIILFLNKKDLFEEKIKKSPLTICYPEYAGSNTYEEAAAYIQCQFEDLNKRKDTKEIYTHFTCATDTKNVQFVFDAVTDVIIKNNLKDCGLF
VDR inh: Inhibitors of the vitamin D receptor (VDR): qHTS; AID 504847, 2011; 400,000 compounds, 0.93% hits; VDR-SRC2-3 peptide fluorescence polarization, 2 h; Potency, µM, without a hit: max response, negative = inhibition, most hits filed as inhibitors; further: on the % scale 0 is the no-effect control and ±100 the full control effect
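Reagent solutions, kept cold and dark, are dispensed first; compounds are then pinned in at 23 nl, plates briefly spun, and incubated 2 h at ambient temperature. Inhibition of VDR–SRC2-3 peptide binding is read by fluorescence polarization.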
VDR confirm: qHTS for Inhibitors of the vitamin D receptor (VDR): Hit Validation in Primary Screen. shares compounds with VDR inh. VDR-coactivator inhibition assay, qHTS confirmation. Potency, µM, most hits filed as inhibitors. 840 compounds, 89% hits. AID 602199, 2012
VDR FP fluor: qHTS for Inhibitors of the vitamin D receptor (VDR): Hit Validation using a Fluorescein Assay; 840 compounds, 48% hits; shares compounds with VDR inh; VDR-coactivator binding, fluorescein fluorescence polarization; Potency, µM (doses to about 57.1 µM), inactives show at the highest dose activity change, negative = inhibition, most hits filed as inhibitors
VDR bla reporter: qHTS for Inhibitors of the vitamin D receptor (VDR): Hit Validation using a Beta-Lactamase Assay | Potency, µM (top dose mostly 46.1 µM), for inactives: at the top dose activity change, negative = inhibition, actives largely listed as inhibitors | 840 compounds, 23% hits | shares compounds with VDR inh | VDR beta-lactamase reporter cells, FRET ratio; cells co-treated with VDR agonist LG190178; further: on the % scale 0 is the no-effect control and ±100 the full control effect
VDR cytotox: qHTS for Inhibitors of the vitamin D receptor (VDR): Hit Validation using a Cytotoxicity Assay; 840 compounds, 18% hits; cytotoxicity counter-screen, cell viability, qHTS; shares compounds with VDR inh; AID 602204, 2012; Potency, µM (doses to about 48.3 µM), without a hit: at the highest dose activity change, negative = cytotoxicity, hits mostly cytotoxic;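 further: plate controls were DMSO for no effect and high-concentration cycloheximide for full effect; nearly all actives have a fitted effect of over 75% in size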
Starred values were filed as active, the others as inactive; ? = inconclusive; · = no result given; [ ] = dose if it differs, or a comment. The list is not random: actives were taken first. Their share in the collection is about 1.2%. Unless noted, the call rests on the fitted dose curve; in most records, active means well fitted curve in the direction sought with a large enough effect; inconclusive means small, poorly fitted or top-dose-only effect, or another doubt; inactive means no such curve, though single readings can be large; an effect the other way counts as inactive or inconclusive. Potency means the concentration at half of the fitted maximal effect.

SMILES | KAT2A inh | TRb-SRC2 inh | TexasRed fluor | RGS12 GoLoco inh | VDR inh | VDR confirm | VDR FP fluor | VDR bla reporter | VDR cytotox
O=C(/C=C/c1cc(Br)ccc1O)c1ccco1 | -2% | -8% | -2% | 10% | 25µM* | 27* | ? | ? | ?
COc1ccc(Cc2c(O)nc(SC)n(C(C)=O)c2=O)cc1 | -10% | -9% | -2% | 7% | ? | ? | 5.6µM* | 7% | 6%
CNCC(=O)O | -8% | · | · | · | -12% | · | · | · | ·
O=C1C(Cl)=C(Nc2ccccc2)C(=O)c2ccccc21 | -8% | -7% | 3% | 9% | 3% | · | · | · | ·
CC1(C)CC(=O)C2=C(C1)NC1=C(C(=O)c3ccccc31)C2c1ccc(Cl)cc1 (configuration not stated) | -6% | 1%[53 µM] | -1%[53 µM] | 15% | -21% | · | · | · | ·
O=[N+]([O-])c1cc(S(=O)(=O)C(F)(F)F)ccc1Sc1nc2ccccc2s1 | -11% | -24% | -2% | -2% | 35µM* | 9.5* | 3.5µM* | ? | ?
COc1ccc(OC)c(CNC(=O)c2cc(-c3ccc(Cl)s3)nc3ccccc23)c1 | 2% | -1% | ? | · | -5% | · | · | · | ·
COC(=O)C1=C(C)N(Cc2ccco2)C(=O)/C1=C\c1ccc([N+](=O)[O-])cc1 | -8% | 7% | -5% | 39% | 22µM* | ? | 28% | -29% | ?
Cc1ccc(C(=O)c2c(C)oc3c2C(=O)C(=O)c2ccccc2-3)cc1 | -5% | ? | -7% | -5% | 3.5µM* | 1.5* | 4µM* | ? | 5.6µM*
Cc1ccc(C2=NN=C(NC(=O)CSc3nncn3C)SC2)cc1 | 3% | 0% | -3% | -32% | 3.2µM* | 1.1* | ? | 4% | ?
COc1ccc(/C=C/C(=O)c2ccc(C)c([N+](=O)[O-])c2)cc1O | -10% | 9% | -1% | -6% | 35µM* | 11* | 7.9µM* | ? | ?
COC(=O)/C=C\CCc1coc(/C=C\CNC(=O)OC)n1 | · | -3%[11.2 µM] | -3%[11.2 µM] | · | · | · | · | · | ·
O=C(Nc1cc(S(=O)(=O)N2CCOCC2)ccc1N1CCCCC1)c1ccc(Cl)cc1 | -26% | · | · | · | ? | 9.5* | ? | 2% | 22%
